Assay [1] concerns the target Protein translocase subunit SecA (Escherichia coli (strain K12)) (UniProt P10408). Description: Assay to Identify E. coli SecA ATPase Inhibitors. Format: functional. Also on record: scale not given: direction of the effect not stated beside the values. The conditions noted are these: 30 µM.
In assay [2] the target is T1, Ubiquitin-activating enzyme e1, putative (Leishmania donovani (strain BPK282A1)) (UniProt E9BSI1).
T1 sequence (whole entry): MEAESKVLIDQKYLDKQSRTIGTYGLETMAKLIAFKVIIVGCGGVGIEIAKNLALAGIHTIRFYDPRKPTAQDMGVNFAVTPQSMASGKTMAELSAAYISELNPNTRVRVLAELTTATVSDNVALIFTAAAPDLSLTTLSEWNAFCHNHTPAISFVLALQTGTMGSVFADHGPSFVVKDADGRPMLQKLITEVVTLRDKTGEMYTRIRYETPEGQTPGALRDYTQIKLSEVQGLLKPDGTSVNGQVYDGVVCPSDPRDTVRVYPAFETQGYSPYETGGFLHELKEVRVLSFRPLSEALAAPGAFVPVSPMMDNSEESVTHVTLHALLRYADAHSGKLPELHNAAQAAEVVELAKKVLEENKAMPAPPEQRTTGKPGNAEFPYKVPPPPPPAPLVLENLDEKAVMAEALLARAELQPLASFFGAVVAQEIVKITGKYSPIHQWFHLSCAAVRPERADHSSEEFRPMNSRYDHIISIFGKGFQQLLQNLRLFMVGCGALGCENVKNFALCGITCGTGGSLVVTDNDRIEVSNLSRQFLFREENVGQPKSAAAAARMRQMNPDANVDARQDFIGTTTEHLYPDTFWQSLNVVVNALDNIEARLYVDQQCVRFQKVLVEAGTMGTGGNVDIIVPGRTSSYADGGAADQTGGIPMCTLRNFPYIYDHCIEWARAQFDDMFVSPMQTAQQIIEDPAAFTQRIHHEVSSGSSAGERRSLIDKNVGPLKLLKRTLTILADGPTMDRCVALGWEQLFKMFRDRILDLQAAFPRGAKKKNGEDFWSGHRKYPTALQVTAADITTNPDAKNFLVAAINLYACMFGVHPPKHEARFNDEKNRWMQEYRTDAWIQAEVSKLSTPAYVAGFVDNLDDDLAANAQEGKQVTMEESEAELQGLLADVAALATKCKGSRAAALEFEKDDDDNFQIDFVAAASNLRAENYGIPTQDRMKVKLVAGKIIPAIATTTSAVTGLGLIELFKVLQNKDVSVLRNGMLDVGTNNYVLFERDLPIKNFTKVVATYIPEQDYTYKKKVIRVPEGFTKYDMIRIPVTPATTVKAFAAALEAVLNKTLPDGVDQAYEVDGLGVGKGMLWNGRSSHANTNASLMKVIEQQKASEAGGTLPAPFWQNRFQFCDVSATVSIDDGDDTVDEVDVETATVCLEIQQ
As to the kind of experiment: Leishmania donovani Ubiquitin Activating Enzyme (LdE1). Format: functional. On the set-up: scale not given: direction of the effect not stated beside the values. The conditions noted are these: 30 µM.

Assay [3] deals with T2, Aspartate--tRNA(Asp/Asn) ligase (Mycobacterium tuberculosis (strain ATCC 25618 / H37Rv)) (UniProt P9WFW3).
T2 sequence (whole entry): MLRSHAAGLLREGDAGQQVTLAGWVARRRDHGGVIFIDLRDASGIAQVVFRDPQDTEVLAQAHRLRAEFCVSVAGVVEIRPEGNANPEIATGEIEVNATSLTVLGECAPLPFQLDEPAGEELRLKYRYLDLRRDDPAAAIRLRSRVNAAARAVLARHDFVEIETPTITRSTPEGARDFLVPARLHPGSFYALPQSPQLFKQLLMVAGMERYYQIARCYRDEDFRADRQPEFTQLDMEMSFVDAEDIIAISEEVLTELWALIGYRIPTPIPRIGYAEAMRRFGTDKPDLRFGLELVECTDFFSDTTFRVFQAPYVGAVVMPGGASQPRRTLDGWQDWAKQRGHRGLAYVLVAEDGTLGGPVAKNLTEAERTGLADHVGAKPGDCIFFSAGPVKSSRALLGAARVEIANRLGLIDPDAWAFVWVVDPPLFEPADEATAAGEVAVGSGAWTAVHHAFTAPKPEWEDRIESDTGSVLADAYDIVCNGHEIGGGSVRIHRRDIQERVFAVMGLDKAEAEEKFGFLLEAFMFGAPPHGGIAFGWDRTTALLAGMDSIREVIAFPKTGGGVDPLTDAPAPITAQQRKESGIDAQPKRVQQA
As to the kind of experiment: Assay for Asp RNA synthetase-1 from Mycobacterium tuberculosis. Format: functional. On the set-up: scale not given: direction of the effect not stated beside the values. The conditions noted are these: 30 µM.

For assay [4], the target named is AMP-activated protein kinase, AMPK (Homo sapiens) (UniProt P54646+O43741+P54619+Q9UGJ0+Q9Y478+Q13131+Q9UGI9). Description: AMP-dependent Kinase enzyme assay. An in vitro enzyme assay that detects ADP turnover that is directly proportional to AMPK activity. This uses naive AMPK that is activated during the assay with MK-8722. Format: functional. On the set-up: scale not given: direction of the effect not stated beside the values. The conditions noted are these: 30 µM.

Assay [5] addresses Sialic acid-binding Ig-like lectin 9 (Homo sapiens) (UniProt Q9Y336). As to the kind of experiment: Hs-Siglec9 ALPHAscreen SOP 20170721. On the set-up: scale not given: direction of the effect not stated beside the values. To be noted: 10 µM.
Assay [6] deals with Trypanosoma cruzi. As to the kind of experiment: Trypanosoma cruzi phosphomannomutase and mannose-1-phosphate guanylyltransferase assay. Format: functional. Also on record: scale not given: direction of the effect not stated beside the values. To be noted: 10 µM.
Assay [7] concerns the target T3, Arginase-2, mitochondrial (Homo sapiens) (UniProt P78540).
T3 sequence (whole entry): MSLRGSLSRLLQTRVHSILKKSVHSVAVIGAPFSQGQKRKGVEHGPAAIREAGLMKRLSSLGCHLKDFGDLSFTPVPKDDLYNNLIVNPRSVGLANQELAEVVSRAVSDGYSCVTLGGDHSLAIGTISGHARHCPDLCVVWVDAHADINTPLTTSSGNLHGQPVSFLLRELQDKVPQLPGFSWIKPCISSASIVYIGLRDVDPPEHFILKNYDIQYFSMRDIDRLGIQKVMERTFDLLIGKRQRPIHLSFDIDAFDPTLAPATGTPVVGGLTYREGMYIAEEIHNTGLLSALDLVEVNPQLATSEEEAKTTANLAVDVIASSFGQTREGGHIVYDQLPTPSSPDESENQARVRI
As to the kind of experiment: in vitro enzyme assay to detect the production of urea directly proportional to the activity of Arginase II. To be noted: 33.3 µM. Format: functional. Also on record: scale not given: in the data most compounds retested in dose-response had high values.

Assay [8] addresses T4, Proteasome subunit beta (Trypanosoma cruzi) (UniProt O96673).
T4 sequence (whole entry): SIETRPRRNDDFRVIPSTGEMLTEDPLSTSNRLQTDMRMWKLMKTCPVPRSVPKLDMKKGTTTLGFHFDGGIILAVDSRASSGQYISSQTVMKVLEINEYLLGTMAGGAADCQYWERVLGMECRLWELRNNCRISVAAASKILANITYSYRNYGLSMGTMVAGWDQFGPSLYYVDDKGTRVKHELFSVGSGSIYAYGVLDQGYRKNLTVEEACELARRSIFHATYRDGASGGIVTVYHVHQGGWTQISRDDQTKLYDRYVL
Description: Trypanosoma cruzi proteasome chymotrypsin-like activity (TcProtChymo) assay. Format: functional. Also on record: scale not given: in the data most compounds retested in dose-response had high values. To be noted: 9.37 µM.

Assay [9] deals with N/A. As to the kind of experiment: Trypanosoma cruzi proteasome luciferase counter-screen. Format: functional. Also on record: scale not given: direction of the effect not stated beside the values. The conditions noted are these: 9.37 µM.
For assay [10], the species on record is Homo sapiens. Description: To identify inhibition of the IFN signalling (Jak-Stat) pathway via expression of an eGFP reporter gene under the control of an IFN-stimulated response element (ISRE) containing MxA promoter. Format: functional. Also on record: scale not given: direction of the effect not stated beside the values. To be noted: 30 µM. Background: In a reporter assay the amount or activity of a reporter protein is the signal.

The target in assay [11] is Shiga toxin 2 (Escherichia coli O157:H7) (UniProt P09385+P09386). Description: E. coli 0.157:H7 Shiga Toxin SOP - stx2 screening assay. Also on record: scale not given: direction of the effect not stated beside the values. Format: functional. To be noted: 30 µM.
Assay [12] concerns the target T5, Tyrosyl-tRNA synthetase, putative (Trypanosoma cruzi (strain CL Brener)) (UniProt Q4DSP6).
T5 sequence (whole entry): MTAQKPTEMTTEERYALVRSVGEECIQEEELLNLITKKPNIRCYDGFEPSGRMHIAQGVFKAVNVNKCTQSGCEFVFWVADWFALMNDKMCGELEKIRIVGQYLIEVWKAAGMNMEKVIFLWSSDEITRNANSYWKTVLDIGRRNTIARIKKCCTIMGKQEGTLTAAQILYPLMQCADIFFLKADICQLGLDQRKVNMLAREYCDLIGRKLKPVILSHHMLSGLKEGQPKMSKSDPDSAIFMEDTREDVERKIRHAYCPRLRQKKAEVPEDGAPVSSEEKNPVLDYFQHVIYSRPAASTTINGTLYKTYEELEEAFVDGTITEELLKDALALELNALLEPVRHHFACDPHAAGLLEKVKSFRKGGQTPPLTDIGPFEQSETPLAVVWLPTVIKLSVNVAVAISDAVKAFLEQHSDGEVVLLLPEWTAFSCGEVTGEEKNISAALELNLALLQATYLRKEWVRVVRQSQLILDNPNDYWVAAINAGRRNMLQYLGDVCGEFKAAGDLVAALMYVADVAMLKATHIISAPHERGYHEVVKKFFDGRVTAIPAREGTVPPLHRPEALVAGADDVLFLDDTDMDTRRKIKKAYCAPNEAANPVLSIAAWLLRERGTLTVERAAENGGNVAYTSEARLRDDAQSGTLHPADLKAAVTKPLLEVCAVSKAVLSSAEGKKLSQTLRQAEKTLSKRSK
As to the kind of experiment: Trypanosoma cruzi tyrosyl tRNA synthetase (TcYRS) _High Tyrosine SOP. Format: functional. Also on record: scale not given: in the data most compounds retested in dose-response had high values. The conditions noted are these: 30 µM.

Assay [13] concerns the target T5, Tyrosyl-tRNA synthetase, putative (Trypanosoma cruzi (strain CL Brener)). Description: Trypanosoma cruzi tyrosyl tRNA synthetase (TcYRS) SOP. Format: functional. On the set-up: scale not given: direction of the effect not stated beside the values. To be noted: 30 µM.
The target in assay [14] is Chromo domain-containing protein 1 (Saccharomyces cerevisiae (strain ATCC 204508 / S288c) (Baker's yeast)) (UniProt P32657). Description: ScCHD-1 Enzyme Inhibition Assay. Format: functional. On the set-up: scale not given: in the data most compounds retested in dose-response had high values. To be noted: 30 µM.
Sequence of Chromo domain-containing protein 1 (Saccharomyces cerevisiae (strain ATCC 204508 / S288c) (Baker's yeast)) (P32657 whole entry, the tested form may be a part): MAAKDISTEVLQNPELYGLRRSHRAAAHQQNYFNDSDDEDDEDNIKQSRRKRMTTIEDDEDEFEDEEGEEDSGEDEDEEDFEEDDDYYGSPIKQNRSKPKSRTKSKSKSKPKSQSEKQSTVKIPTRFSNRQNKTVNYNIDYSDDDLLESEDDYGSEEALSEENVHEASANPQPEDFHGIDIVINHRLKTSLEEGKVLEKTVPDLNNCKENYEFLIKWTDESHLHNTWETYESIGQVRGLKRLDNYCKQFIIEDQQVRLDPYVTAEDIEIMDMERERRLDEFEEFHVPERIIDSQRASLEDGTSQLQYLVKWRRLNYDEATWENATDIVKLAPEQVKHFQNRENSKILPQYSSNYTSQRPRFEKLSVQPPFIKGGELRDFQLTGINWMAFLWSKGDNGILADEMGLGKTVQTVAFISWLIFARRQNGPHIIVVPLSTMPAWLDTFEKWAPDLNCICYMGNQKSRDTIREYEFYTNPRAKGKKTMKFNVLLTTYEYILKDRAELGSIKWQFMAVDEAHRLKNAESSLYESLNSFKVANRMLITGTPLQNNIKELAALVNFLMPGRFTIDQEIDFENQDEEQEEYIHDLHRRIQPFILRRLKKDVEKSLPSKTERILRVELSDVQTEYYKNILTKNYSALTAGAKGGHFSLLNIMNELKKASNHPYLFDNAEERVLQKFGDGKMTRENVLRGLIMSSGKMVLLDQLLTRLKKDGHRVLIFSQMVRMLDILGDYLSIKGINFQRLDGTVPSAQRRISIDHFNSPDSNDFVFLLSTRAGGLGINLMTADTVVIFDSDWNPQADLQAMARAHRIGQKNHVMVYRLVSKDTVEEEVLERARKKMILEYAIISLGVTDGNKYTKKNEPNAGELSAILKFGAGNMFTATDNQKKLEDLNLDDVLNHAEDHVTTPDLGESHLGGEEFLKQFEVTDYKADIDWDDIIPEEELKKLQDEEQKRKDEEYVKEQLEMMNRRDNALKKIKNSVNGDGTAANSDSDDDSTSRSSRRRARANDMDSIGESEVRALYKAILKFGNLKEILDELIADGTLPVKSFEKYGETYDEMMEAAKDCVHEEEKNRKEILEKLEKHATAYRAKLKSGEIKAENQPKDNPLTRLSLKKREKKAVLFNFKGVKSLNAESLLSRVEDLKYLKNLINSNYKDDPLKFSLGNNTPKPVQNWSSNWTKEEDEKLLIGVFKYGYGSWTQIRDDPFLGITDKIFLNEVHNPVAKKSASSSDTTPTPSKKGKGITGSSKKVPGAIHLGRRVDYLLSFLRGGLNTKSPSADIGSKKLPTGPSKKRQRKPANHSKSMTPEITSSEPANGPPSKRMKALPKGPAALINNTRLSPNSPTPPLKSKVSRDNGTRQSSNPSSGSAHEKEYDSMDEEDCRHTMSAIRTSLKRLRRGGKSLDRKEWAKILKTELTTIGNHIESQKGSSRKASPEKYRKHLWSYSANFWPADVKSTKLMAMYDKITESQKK
Assay [15] deals with T6, Methionyl-tRNA synthetase, putative (Leishmania donovani (strain BPK282A1)) (UniProt E9BF75).
T6 sequence (whole entry): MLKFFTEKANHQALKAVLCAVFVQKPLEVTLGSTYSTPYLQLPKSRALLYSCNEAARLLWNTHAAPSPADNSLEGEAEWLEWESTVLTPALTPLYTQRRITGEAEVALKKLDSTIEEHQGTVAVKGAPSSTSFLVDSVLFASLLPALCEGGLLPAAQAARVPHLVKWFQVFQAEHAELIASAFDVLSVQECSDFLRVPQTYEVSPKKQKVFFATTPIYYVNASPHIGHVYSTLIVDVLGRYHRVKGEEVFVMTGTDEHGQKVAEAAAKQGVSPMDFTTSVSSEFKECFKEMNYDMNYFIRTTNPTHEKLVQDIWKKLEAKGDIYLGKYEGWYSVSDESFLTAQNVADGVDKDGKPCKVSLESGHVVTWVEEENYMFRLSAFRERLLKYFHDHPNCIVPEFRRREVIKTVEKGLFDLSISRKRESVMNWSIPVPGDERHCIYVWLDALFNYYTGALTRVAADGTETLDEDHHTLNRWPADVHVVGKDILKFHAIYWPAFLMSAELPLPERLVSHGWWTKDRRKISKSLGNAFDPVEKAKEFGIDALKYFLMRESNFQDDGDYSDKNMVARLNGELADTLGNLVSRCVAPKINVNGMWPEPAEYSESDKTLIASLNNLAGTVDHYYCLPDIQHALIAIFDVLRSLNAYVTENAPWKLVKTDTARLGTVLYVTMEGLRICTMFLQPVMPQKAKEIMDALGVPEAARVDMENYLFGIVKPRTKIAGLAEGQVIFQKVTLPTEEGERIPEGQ
Description: Leishmania donovani Methionine tRNA synthetase (LdMetRS):v7. Dose response assay. Format: functional. On the set-up: conc 80 nM, time 150 minutes.

Values joined by “and” are separate entries in the source; they are usually repeats but may differ in a detail not shown here. Identical values can stand only once. For some assays here: Measured potencies and affinities stand elsewhere. Some results are limits rather than exact numbers.

Sequence of Protein translocase subunit SecA (Escherichia coli (strain K12)) (P10408 whole entry): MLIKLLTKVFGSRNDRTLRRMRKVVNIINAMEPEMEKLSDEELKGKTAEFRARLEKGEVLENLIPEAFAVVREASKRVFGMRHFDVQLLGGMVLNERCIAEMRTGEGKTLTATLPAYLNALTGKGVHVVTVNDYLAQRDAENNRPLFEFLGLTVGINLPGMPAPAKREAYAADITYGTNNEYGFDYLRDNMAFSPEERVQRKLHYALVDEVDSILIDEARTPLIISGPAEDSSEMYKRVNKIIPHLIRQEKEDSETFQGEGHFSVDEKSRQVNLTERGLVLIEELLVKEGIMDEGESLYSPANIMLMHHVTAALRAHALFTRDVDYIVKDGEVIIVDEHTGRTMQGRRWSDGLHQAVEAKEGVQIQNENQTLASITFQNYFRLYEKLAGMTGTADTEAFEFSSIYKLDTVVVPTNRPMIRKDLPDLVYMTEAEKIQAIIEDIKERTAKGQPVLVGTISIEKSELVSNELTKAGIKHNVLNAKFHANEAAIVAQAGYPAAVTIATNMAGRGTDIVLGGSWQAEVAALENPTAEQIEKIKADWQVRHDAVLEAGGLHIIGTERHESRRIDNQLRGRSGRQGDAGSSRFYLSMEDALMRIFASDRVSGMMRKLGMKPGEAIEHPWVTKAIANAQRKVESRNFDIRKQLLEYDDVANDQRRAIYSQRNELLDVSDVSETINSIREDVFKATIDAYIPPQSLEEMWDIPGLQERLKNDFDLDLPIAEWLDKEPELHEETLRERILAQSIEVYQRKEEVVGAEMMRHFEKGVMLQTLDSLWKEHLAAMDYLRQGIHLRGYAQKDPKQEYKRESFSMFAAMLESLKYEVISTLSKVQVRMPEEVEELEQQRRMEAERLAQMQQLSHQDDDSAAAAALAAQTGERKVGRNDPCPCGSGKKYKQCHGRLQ
Sequence of Sialic acid-binding Ig-like lectin 9 (Homo sapiens) (Q9Y336 whole entry): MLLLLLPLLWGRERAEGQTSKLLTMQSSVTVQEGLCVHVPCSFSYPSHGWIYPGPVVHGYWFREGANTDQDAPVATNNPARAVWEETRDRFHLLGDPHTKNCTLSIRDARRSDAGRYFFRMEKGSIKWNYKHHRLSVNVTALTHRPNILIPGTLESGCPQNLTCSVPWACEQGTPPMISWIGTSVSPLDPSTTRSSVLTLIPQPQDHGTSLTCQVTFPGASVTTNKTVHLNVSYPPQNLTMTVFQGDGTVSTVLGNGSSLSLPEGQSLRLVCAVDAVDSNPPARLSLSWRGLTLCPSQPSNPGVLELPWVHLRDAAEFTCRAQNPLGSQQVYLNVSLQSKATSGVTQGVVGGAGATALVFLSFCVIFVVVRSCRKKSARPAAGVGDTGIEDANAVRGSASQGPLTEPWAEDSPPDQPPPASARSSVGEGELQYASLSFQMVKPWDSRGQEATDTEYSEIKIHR

As to `CC(C)=CCN1C[C@H]2CC[C@@H]1CN(C(=O)c1c[nH]c(=O)c(Cl)c1)C2`, the Percent Effect in [1] was -4.07%; in [2], 5.48%; in assay [3], 4.22%; in [4] it was 2.02%; in assay [5] it was 1.06%; in [6], -5.16%. Also, the Percent Effect in assay [7] was -8.38%; in assay [8] it was 35.6% and 31.4% and 37.8%; in [9], 18.4% and 17.9%; in assay [10], 7.03%; in assay [11], -38%; in assay [12], 6.25%. Further, the values for the Percent Effect in [13] and in assay [14] were 13.6% and -2.95%, respectively.
As for `Cc1cc(Cl)cc(Cl)c1O`, the PXC50 in assay [15] (MAX_EFFECT 7.127429806) and in assay [15] (MAX_EFFECT 14.63878327) was less than 3 each time.
On to `CO[C@H]1CCN(Cc2ccccn2)[C@@H]2CN(Cc3ccco3)C[C@H]12`, for which the Percent Effect was -4.75% in assay [1]; 9.33% in assay [2]; -1.34% in assay [3]; 0.435% in assay [4]; 4.87% in assay [5]; -3.34% in assay [6]. The Percent Effect is 2.64% in [7]; 17.7% in assay [8]; -12.9% in [10]; -18.4% in assay [11]; 9.52% in assay [12]; 15.4% in [13]. Also, the Percent Effect in assay [14] was -1.8%.
